In PubChem BioAssay (NCATS):
Records with an inconclusive call do not appear. The source made the active and inactive calls. Unless noted, calls come from the whole dose curve; as a rule, active = well fitted curve in the direction sought with a large enough effect; inconclusive = small, poorly fitted or top-dose-only effect, or another doubt; inactive = no such curve, though single readings can be large; an effect the other way counts as inactive or inconclusive.

Legend:
[1] = target: Cytochrome P450 3A4 (Homo sapiens) (UniProt P08684); assay: qHTS Assay for Inhibitors and Substrates of Cytochrome P450 3A4 (AID 884); note: nearly all actives have a fitted effect of over 50% in size; note: potency is the fitted concentration of half-maximal effect
Summary of the method: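 Luminescent readout of luciferin produced by CYP3A4 (20 nM) dealkylation of Luciferin-PPXE, 25 uM (its KM). NADPH-driven reaction ran 60 min at RT after 10 min compound preincubation; data scaled to 57 uM ketoconazole as 100% inhibition.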

[2] = Cell Viability - LYMP2-001 (AID 921); note: series mostly up to about 92 µM; nearly all actives have a fitted effect of over 70% in size
Summary of the method: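 Cellular ATP loss read by luciferase luminescence after 24 h compound exposure at 37 C in complete medium. LYMP2-001 lymphoblastoid cells, 2500/well; qHTS concentration-response data fitted with Hill equation for AC50.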

[3] = MultiTox-Fluor Cytotoxicity Assay - LYMP1-001 - Dead Cells (AID 946);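 note: cells exposed to compound for 16 h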
Summary of the method: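 AC50 from Hill fit of concentration-response; data normalized to DMSO (basal) and 15 uM tetraoctylammonium bromide (100%). LYMP1-001 lymphoblastoid cells, 2500/well, 16 hr compound at 37 C; dead-cell protease fluorescence, Ex/Em 485/520.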

[4] = MultiTox-Fluor Cytotoxicity Assay - LYMP1-001 - Live Cells (AID 947)
[5] = Cell Viability - LYMP1-002 - Assay at 16 hr (AID 948)
Summary of the method: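 ATP luminescence (CellTiter-Glo) was measured after 16 hr compound exposure at 37 C of 2500 lymphoblastoid LYMP1-002 cells per well. Concentration-response curves were fitted with the Hill equation to give AC50.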

[6] = MultiTox-Fluor Cytotoxicity Assay - LYMP1-002 - Live Cells (AID 955);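 note: cells exposed to compound for 16 hours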
Summary of the method: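 Cells were seeded at 2500 per well and incubated 5 hr. Compounds were then added for 16 hr at 37 C, followed by MultiTox-Fluor reagent for 60 min at room temperature and fluorescence reading of viable-cell protease signal.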

[7] = MultiTox-Fluor Cytotoxicity Assay - LYMP1-002 - Dead Cells (AID 960);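 note: cells exposed to compound for 16 h at 37 °C; nearly all actives have a fitted effect of over 60% in size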
Summary of the method: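 Cells were plated, rested 5 hr, then treated with compound dilution series for 16 hr at 37 C. After adding substrate reagent and 60 min at room temperature, dead-cell protease fluorescence gave concentration-response curves fitted by the Hill equation.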

[8] = Confirmation and Secondary Assay for Modulators of Hemoglobin Beta Chain Splicing at IVS2 654 locus (AID 910);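 note: HeLa cells stably carrying EGFP split by mutant beta-globin IVS2-654 intron; per-well total GFP intensity by laser scanning cytometry after 2-day treatment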
Summary of the method: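 Readout: per-well total peak green fluorescence (488 nm ex, 500–520 nm em) from objects 5–250 µm, reflecting correct splicing of an EGFP-654 reporter. Compounds were applied for 2 days at 37 °C to overnight-plated HeLa EGFP-654 cells; controls were DMSO and 500 nM IVS2-654 PNA.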

[9] = Confirmation and Secondary Assay for Modulators of Hemoglobin Beta Chain Splicing at IVS2 705 locus (AID 930);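 note: HeLa cells stably expressing the EGFP-705 splicing reporter; GFP fluorescence per well restored by corrected splicing of the IVS2-705 intron in EGFP; series mostly up to about 46 µM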
Summary of the method: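 Per-well GFP, captured at 1 x 8 µm resolution with 488 nm excitation, served as the read-out for HeLa EGFP-705 cells incubated 2 days with test compound versus DMSO.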

[10] = target: Guanine nucleotide-binding protein G(i) subunit alpha-1 (Homo sapiens) (UniProt P63096); assay: qHTS Assay for Inhibitors of RGS12 GoLoco Motif Activity (Green Fluorophore) (AID 879);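 note: negative values mean loss of peptide binding seen as reduced polarization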
Summary of the method: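 A drop in FITC polarization marked displacement of the FITC-tagged RGS12 GoLoco peptide (10 nM) from Gαi1 (50 nM). Compounds were incubated 10 min at room temperature in Tris pH 7.5 buffer containing 150 mM NaCl, 0.1 mM GDP and 0.05% NP40; unlabeled peptide titration served as control.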

[11] = target: Muscarinic acetylcholine receptor M1 (Rattus norvegicus) (UniProt P08482); assay: qHTS Assay for Antagonists of Acetylcholine Muscarinic M1 Receptor: Kinetic Measurement of Intracellular Calcium Response (AID 943); note: nearly all actives have a fitted effect of over 75% in size; note: potency is the fitted concentration of half-maximal effect
Summary of the method: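 Antagonism is measured as inhibition of the carbachol-evoked calcium rise in CHO cells transfected with rat M1. Cells are dye-loaded, exposed to compound for 10 min, then stimulated with 100 nM carbachol (EC80).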

[12] = target: Pyruvate kinase (Leishmania mexicana) (UniProt Q27686); assay: qHTS Validation Assay for Inhibitors of Leishmania Mexicana Pyruvate Kinase (AID 945)
Summary of the method: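 An endpoint luciferase assay: 0.2 nM LmPYK E451W turns over 0.5 mM PEP with 0.1 mM ADP for 1 h at room temperature, pH 7.2, before PKLight addition. Values are normalized to DMSO-only wells.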

[13] = target: Pyruvate kinase PKM (Homo sapiens) (UniProt P14618); assay: qHTS Assay for Activators of Human Muscle Pyruvate Kinase (AID 954; active = well fitted curve in the direction sought with a large enough effect, not every such curve was filed as active)
Summary of the method: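 A coupled luminescent readout tracked ATP made from ADP by purified PKM2. Final conditions included 0.1 nM enzyme, PEP and ADP at 0.5 and 0.1 mM, pH 7.2 imidazole buffer with BSA, and a one-hour room-temperature reaction.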

[14] = target: Alpha-galactosidase (Coffea arabica) (UniProt Q42656); assay: Counterscreen for Glucocerebrosidase Inhibitors: qHTS Assay for Coffee Bean alpha-Galactosidase at pH 4.5 (AID 957); note: series mostly up to about 77 µM
Summary of the method: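 Enzyme is added first (2 nM final), then compounds titrated from 0.7 nM to 77 uM, then 80 uM 4-methylumbelliferyl alpha-D-galactopyranoside; after 20 min at room temperature a pH 10 NaOH/glycine stop precedes fluorescence reading at 365/440 nm.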

[15] = target: Cytochrome P450 2C9 (Homo sapiens) (UniProt P11712); assay: qHTS Assay for Inhibitors and Substrates of Cytochrome P450 2C9 (AID 883); note: nearly all actives have a fitted effect of over 60% in size
Summary of the method: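 Inhibition of CYP2C9 is scored as loss of luminescence, with 57uM sulphaphenazole defining 100% inhibition. Substrate Luciferin-H is used at 100uM, equal to its KM; enzyme at 10nM in 25mM KPO4, 60 min at 37C with NADPH regeneration.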

[16] = target: Cytochrome P450 2C19 (Homo sapiens) (UniProt P33261); assay: qHTS Assay for Inhibitors and Substrates of Cytochrome P450 2C19 (AID 899); note: nearly all actives have a fitted effect of over 60% in size; note: potency is the fitted concentration of half-maximal effect
Summary of the method: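 5nM enzyme + 10uM Luciferin-H EGE (=KM), 50mM KPO4; cpd pin-transferred, 10 min 37C; NADPH regen, 60 min 37C; stopped w/ luciferin detection reagent, 20 min; luminescence. Normalized to 57uM ketoconazole (AC100).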

Measured: Potency

Pyruvate kinase PKM (Homo sapiens), sequence (P14618 whole entry, looked up): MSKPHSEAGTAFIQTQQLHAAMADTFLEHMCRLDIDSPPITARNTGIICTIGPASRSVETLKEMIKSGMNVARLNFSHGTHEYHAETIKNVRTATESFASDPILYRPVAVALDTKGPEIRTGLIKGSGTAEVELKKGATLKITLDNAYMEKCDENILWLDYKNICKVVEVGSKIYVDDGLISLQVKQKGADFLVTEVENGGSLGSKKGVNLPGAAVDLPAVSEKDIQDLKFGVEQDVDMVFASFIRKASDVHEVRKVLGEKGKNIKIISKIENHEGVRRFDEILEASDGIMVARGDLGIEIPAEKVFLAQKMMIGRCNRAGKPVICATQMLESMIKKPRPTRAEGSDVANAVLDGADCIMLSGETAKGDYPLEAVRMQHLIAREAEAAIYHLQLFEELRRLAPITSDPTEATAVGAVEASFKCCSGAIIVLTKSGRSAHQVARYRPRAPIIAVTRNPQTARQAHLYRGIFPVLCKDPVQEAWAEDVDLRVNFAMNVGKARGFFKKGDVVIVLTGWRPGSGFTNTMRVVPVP
Cytochrome P450 3A4 (Homo sapiens), sequence (P08684 whole entry, looked up): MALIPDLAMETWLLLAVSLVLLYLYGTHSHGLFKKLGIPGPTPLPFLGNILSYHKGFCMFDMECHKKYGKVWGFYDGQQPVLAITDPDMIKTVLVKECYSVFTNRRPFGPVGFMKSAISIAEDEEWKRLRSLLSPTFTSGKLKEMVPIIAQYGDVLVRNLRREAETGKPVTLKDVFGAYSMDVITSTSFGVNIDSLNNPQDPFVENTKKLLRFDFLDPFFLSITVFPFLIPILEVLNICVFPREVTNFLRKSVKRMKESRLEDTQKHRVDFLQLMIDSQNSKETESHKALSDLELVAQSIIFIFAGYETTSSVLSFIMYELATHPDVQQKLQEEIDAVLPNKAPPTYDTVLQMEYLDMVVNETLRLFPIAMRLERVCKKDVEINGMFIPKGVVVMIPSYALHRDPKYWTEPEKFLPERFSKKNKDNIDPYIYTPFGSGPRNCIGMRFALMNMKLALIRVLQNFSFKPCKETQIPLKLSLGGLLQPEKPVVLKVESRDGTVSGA
Pyruvate kinase (Leishmania mexicana), sequence (Q27686 2-499 E452W): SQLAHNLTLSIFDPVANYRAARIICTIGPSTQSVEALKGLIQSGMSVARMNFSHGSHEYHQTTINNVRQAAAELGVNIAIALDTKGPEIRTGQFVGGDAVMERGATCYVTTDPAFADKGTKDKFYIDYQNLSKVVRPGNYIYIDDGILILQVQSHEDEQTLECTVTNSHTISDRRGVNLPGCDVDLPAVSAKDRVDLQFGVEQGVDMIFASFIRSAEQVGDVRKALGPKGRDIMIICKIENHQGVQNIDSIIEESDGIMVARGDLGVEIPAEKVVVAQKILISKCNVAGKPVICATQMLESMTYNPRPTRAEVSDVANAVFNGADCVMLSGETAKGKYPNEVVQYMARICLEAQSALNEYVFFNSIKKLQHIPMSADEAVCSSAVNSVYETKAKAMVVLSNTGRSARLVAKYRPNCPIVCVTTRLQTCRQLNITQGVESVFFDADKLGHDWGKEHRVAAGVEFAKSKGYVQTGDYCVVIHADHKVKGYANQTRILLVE
Guanine nucleotide-binding protein G(i) subunit alpha-1 (Homo sapiens), sequence (P63096 whole entry, looked up): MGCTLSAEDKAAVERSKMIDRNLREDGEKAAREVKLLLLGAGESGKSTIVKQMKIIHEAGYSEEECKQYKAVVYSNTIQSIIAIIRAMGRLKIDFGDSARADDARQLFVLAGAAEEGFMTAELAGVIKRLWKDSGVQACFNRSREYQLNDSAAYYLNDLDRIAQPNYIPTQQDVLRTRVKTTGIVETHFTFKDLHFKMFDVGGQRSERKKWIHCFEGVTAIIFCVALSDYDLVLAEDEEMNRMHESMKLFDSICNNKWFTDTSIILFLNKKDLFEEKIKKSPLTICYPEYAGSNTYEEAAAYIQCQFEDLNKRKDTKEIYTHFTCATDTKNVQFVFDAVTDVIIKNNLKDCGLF
Alpha-galactosidase (Coffea arabica), sequence (Q42656 whole entry, looked up): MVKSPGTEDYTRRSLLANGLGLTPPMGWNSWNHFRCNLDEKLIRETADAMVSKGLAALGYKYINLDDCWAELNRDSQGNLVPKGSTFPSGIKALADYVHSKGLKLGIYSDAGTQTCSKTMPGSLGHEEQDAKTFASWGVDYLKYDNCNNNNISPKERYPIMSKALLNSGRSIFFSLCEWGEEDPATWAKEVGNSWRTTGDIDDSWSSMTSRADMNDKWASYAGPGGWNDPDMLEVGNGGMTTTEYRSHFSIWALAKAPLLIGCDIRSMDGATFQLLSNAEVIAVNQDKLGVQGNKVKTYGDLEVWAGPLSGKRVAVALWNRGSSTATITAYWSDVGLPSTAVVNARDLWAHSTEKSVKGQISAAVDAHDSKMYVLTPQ
Cytochrome P450 2C19 (Homo sapiens), sequence (P33261 whole entry, looked up): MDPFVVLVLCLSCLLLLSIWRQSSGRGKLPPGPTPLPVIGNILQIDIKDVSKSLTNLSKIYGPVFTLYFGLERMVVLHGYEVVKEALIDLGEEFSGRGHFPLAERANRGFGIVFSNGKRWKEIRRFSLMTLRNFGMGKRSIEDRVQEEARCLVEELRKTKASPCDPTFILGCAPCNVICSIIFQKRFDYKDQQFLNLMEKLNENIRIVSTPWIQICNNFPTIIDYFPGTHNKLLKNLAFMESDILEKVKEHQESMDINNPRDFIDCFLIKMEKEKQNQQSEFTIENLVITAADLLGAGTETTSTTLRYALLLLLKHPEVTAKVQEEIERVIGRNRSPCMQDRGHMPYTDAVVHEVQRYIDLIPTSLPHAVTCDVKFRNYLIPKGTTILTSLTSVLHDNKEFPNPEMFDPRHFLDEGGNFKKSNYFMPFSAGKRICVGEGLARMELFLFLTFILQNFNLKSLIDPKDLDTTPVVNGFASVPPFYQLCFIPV
Muscarinic acetylcholine receptor M1 (Rattus norvegicus), sequence (P08482 whole entry, looked up): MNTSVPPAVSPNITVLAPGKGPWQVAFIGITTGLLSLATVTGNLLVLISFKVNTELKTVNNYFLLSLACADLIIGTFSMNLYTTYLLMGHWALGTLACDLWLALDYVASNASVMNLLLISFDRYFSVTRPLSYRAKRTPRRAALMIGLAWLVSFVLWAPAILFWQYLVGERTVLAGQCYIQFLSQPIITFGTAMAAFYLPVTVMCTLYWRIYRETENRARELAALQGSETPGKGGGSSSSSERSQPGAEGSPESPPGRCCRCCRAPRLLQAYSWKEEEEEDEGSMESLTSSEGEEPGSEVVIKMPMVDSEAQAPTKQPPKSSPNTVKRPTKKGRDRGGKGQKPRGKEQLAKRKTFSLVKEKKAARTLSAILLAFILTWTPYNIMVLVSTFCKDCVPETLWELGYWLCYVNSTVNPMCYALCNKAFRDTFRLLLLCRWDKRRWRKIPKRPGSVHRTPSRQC
Cytochrome P450 2C9 (Homo sapiens), sequence (P11712 whole entry, looked up): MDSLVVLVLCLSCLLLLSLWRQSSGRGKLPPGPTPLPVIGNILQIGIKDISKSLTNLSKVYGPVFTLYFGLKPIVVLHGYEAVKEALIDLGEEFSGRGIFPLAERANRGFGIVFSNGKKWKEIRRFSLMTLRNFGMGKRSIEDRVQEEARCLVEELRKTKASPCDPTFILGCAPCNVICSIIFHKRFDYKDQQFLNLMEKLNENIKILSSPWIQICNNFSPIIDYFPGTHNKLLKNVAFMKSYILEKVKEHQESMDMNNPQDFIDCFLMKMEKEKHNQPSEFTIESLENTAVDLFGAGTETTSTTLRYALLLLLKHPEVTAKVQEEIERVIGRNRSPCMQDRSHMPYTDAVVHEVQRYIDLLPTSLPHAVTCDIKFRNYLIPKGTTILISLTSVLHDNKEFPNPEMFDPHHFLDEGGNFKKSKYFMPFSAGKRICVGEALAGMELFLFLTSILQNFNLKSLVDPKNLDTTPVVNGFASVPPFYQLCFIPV

Nc1ccc([N+](=O)[O-])cc1
inactive: [1] | [2] | [3] | [4] | [5] | [6] | [7]

Cc1cc(O)ccc1Cl
inactive: [1] | [8] | [2] | [9] | [3] | [4] | [5] | [6] | [7]

CNCCc1ccc(O)c(O)c1
inactive: [10] | [11] | [12] | [13] | [14]

O=[N+]([O-])c1c(Cl)c(Cl)cc(Cl)c1Cl
inactive: [1] | [2] | [3] | [4] | [5] | [6] | [7]

CN(C)[C@@H]1C(=O)C(C(N)=O)=C(O)[C@@]2(O)C(=O)C3=C(O)c4c(O)cccc4[C@@](C)(O)[C@H]3[C@H](O)[C@@H]12
inactive: [1] | [3] | [4] | [5] | [6] | [7]

C#CC1(O)CCC2C3CCC4=CC(=O)CCC4(C)C3CCC21C (stereo not drawn)
inactive: [1] | [8] | [9]

Nc1ccc(Cl)cc1
inactive: [1] | [2] | [3] | [4] | [5] | [6] | [7]

OCCCBr
inactive: [1] | [2] | [3] | [5] | [6] | [7]

S=C(NC1CCCCC1)N1CCC(c2cnc[nH]2)CC1
inactive: [10] | [12] | [13] | [14]

CN(C)NC(=O)CCC(=O)O
inactive: [1] | [2] | [3] | [4] | [5] | [6] | [7]

CC[C@@H]1C(=O)OC[C@@H]1Cc1cncn1C
active: [1] 12.6 µM

O=C(N[C@H]1CN2CCC1CC2)c1ccc(Cl)cc1
inactive: [1]

CCCCCCCCc1ccc(O)cc1
inactive: [1] | [2] | [3] | [4] | [5] | [6] | [7]

c1ccc(CCCN2CCN(CCOC(c3ccccc3)c3ccccc3)CC2)cc1
inactive: [10] | [12] | [13] | [14]
active: [11] 0.891 µM

CCOCCOC(C)=O
inactive: [1] | [2] | [3] | [4] | [5] | [6]

CCCCCCCCCCCCCCCC[N+](C)(C)C
inactive: [1] | [8] | [9]

O=c1cccc2n1CC1CNC[C@H]2C1
inactive: [15] | [16]

COc1cc2c(cc1OC)[C@@H]1C(=O)c3ccc4c(c3O[C@@H]1CO2)C=CC(C)(C)O4
active: [16] 5.01 µM

NC(=O)c1ccc(-c2nc(-c3ccc4c(c3)OCO4)c(-c3ccccn3)[nH]2)cc1
active: [16] 2.51 µM
